Measured values as given in PubChem BioAssay.
Values joined by “and” are separate entries in the source; they are usually repeats but may differ in a detail not shown here. Equal entries are not always repeated. Inconclusive results are not listed. Active and inactive are the calls of the source.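 How the source made its calls, unless noted: active means normalized viability below 100% at a tested concentration; inactive means the rest.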

What was measured:
[1] = liver-stage malaria parasite growth inhibition, primary screen, cell-based, HepG2, luciferase luminescence, HepG2 viability (AID 624349; in the data active means parasite load remaining mostly below about 12%, no sharp cut-off; inactive means mostly above about 10%;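 further: 100% = mean of DMSO negative control wells on the same plate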); details: P. berghei liver stage in HepG2, luciferase luminescence, concentration not given here; parasite load remaining: stronger effect = lower value; viability: measured here: HepG2 viability without parasites
[2] = stimulators of nuclear beta-catenin in C2C12, primary screen, imaging, WNT3A-conditioned medium, mouse C2C12, NPC library (AID 1117326; in the data active means nuclear beta-catenin stimulation mostly above about 4.2%, no sharp cut-off; inactive means mostly below about 10%); details: stronger effect = higher value
[3] = stimulators of insulin release from INS-1E, primary screen, cell-based, 5 mM glucose, NPC library (AID 1117329;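 active means compound raises insulin release from rat beta cells at 5 mM glucose, no numeric limit stated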); details: rat INS-1E insulin secretion, at 10 µM, stronger effect = higher value
[4] = growth inhibition of GSK3B-pretreated HCT116 cells – cell-based, CellTiter-Glo, 0.2 to 20 µM (AID 1117336;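 active means compounds lowering colon cancer cell viability after pretreatment blocking the GSK3B kinase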); details: HCT116 viability after GSK3B inhibitor, at 20 µM, stronger effect = higher value
[5] = inhibition of endothelial tube formation, primary screen, imaging, VEGF stimulated, CD31 staining, tube area, NPC library (AID 1117340;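 active means compound that reduces growth-factor-driven endothelial tube area in a mixed cell culture, no cutoff stated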); details: VEGF-stimulated ADSC/ECFC co-culture, at 10 µM, stronger effect = higher value
[6] = glucagon-like peptide 1 release enhancers, primary assay, NCI-H716 cell line, NPC library (AID 1117341;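 active means compound raises GLP1 secretion from the human gut endocrine cells, with no numeric limit stated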); details: NCI-H716 cells, at 10 µM, stronger effect = higher value
[7] = HCT116 colon cancer cell growth inhibition, primary screen, CellTiter-Glo luminescence, NPC library (AID 1117342;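 active means compounds that lower survival of HCT116 colon cancer cells in the luminescence readout, no numeric limit stated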); details: at 20 µM (top of the series)
[8] = CellTiter-Glo luminescent readout of SW480 viability loss, NPC library primary (AID 1117343;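 active means compounds that lower viability of the colon cancer cells in the luminescence readout, with no numeric limit stated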); details: CellTiter-Glo luminescence; at 20 µM (top of the series) unless noted
[9] = decreased DLD-1 cellular survival, CellTiter-Glo luminescent readout, NPC compound collection, primary HTS (AID 1117346;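 active means compounds that lower survival of DLD-1 colon cancer cells in the luminescence readout, no cutoff given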); details: DLD-1 viability, CellTiter-Glo luminescence; at 20 µM (top of the series)
[10] = growth inhibition of DIPG glioma cells, dose response, cell-based, SU-DIPG-XVII, MIPE5.0, CellTiter-Glo, qHTS (AID 1347060; cut-off not given, nearly all actives have AC50 up to about 26 µM;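 on AC50: cells exposed to compound for 48 hours before viability readout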); details: SU-DIPG-XVII viability, CellTiter-Glo ATP luminescence
[11] = growth inhibition of DIPG glioma cells, dose response, cell-based, SU-DIPG-XIII, MIPE4.0, CellTiter-Glo, qHTS (AID 1347061; cut-off not given, nearly all actives have AC50 up to about 37 µM;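 further: cells exposed to compound for 48 hours before readout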); details: SU-DIPG-XIII viability, CellTiter-Glo ATP luminescence
[12] = growth inhibition of DIPG glioma cells, dose response, cell-based, JHH-DIPG-1, MIPE4.0, CellTiter-Glo, qHTS (AID 1347062; cut-off not given, nearly all actives have AC50 up to about 27 µM); details: JHH-DIPG-1 viability, CellTiter-Glo ATP luminescence
[13] = viability loss in pontine glioma line – cell-based, SU-DIPG-XXV, MIPE5.0, CellTiter-Glo, qHTS, dose response (AID 1347065; cut-off not given, nearly all actives have AC50 up to about 26 µM;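 further: cells exposed to compound for 48 hours before ATP readout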); details: CellTiter-Glo ATP luminescence
[14] = SU-DIPG-VI glioma cell viability, MIPE4.0 library, CellTiter-Glo luminescence, qHTS (AID 1347066; cut-off not given, nearly all actives have AC50 up to about 30 µM;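 further: cells exposed to compound for 48 hours before readout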); details: CellTiter-Glo ATP luminescence
[15] = SU-DIPG-XXV glioma cell viability, MIPE5.0 library, qHTS (AID 1347068; cut-off not given, nearly all actives have IC50 up to about 30 µM)
[16] = sensitizers of A549 cells to miR-34 induction, primary screen, imaging, A549 dox-inducible miR-34, nuclei and caspase counts (AID 1347080;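 active means compounds whose cell count with miR-34 switched on is under 0.7 times the count with it off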); details: A549 miR-34 inducible, Hoechst nuclei count, 48 h
[17] = survival rescue of mitochondrial mutant cells in low glucose, primary screen, MELAS cybrids, Rieske KO mouse fibroblasts, CellTiter-Glo (AID 1508586;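 active means mean z-score across replicates of 1.96 or higher in either the MELAS or the Rieske mutant cell line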;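 further: z relative to plate mean and SD of compound and empty wells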)
[18] = viability rescue of complex I mutant cybrids, primary screen, cell-based, galactose medium, ATP luminescence (AID 1645843;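 active means z-score of at least 1.8 in each of two replicates, scored against plate mean and spread of sample wells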;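 further: positive z means more ATP and so rescue of galactose-driven cybrid death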); details: complex I mutant cybrid cells, 72 h, stronger effect = higher value
[19] = ovarian cancer cell viability with rucaparib, profiling panel, oncology-focused library, rucaparib conditional (AID 1508598); details: patient-derived ovarian cancer cells, CellTiter-Glo viability, 144 h, stronger effect = lower value
[20] = stronger effect = lower value, cell number ratio, induced over uninduced
[21] = measured here: relative caspase fold change +Dox/-Dox
[22] = measured here: total cells with miR-34 induction, stronger effect = lower value
[23] = measured here: total cells without miR-34 induction
[24] = MELAS cybrid survival, CellTiter-Glo 48 h, stronger effect = higher value
[25] = Rieske KO mouse fibroblast survival, CellTiter-Glo 72 h

CCN[C@H]1C[C@H](C)S(=O)(=O)c2sc(S(N)(=O)=O)cc21
-0.635 and -0.666: z-score [17, 25]
9940 and 10700: cell count [16, 23]
73% and 119%: viability [1]
1.7%: nuclear beta-catenin stimulation ([2]; stimulation, at 2 µM)
0.692 and 0.631: fold change [16, 21]
inactive: parasite load remaining [1] 70.8% and 54% | nuclear beta-catenin stimulation ([2]; at 10 µM) 0.6% | insulin secretion stimulation [3] 2.65% | viability decrease [4] 10.3% | tube area decrease [5] -2.8% | GLP1 secretion stimulation [6] 2.1% | inhibition of viability [7] 4.1% | viability decrease (inhibition) [8] -12.1% | viability decrease (inhibition) [9] 3.2% | outcome [10] | outcome [11] | outcome [12] | outcome [13] | outcome [14] | outcome [15] | fold change [16, 20] 0.888 and 0.89 | z-score [17, 24] -0.0417 and -1.04 | z-score [18] 0.255
8830 and 9540: cell count [16, 22]

Clc1ccc(Nc2nnc(Cc3ccncc3)c3ccccc23)cc1
144%: viability [1]
4850 and 8750: cell count [16, 23]
0.974 and 0.999: fold change [16, 21]
0.486 and -0.638 and 0.713: z-score [17, 25]
active: viability decrease [4] 76.2% | tube area decrease [5] 104% | viability decrease (inhibition) [8] 51.3% | AC50 [10] 16.6 µM | AC50 [13] 20.9 µM | viability ([19]; at 0.000305 µM, OCI-C5x cells, without rucaparib) 86.5% | viability ([19]; at 0.000305 µM, OCI-P5x cells, with rucaparib 20 µM, 100% = cells with rucaparib alone) 94.6% | viability ([19]; at 0.000305 µM, OCI-P5x cells, without rucaparib) 89.3% | viability ([19]; at 0.00122 µM, OCI-C5x cells, without rucaparib) 97.1% | viability ([19]; at 0.00122 µM, OCI-P5x cells, without rucaparib) 94.6% | viability ([19]; at 0.00488 µM, OCI-C5x cells, without rucaparib) 98.5% | viability ([19]; at 0.00488 µM, OCI-P5x cells, with rucaparib 20 µM, 100% = cells with rucaparib alone) 99.2% | viability ([19]; at 0.0195 µM, OCI-C5x cells, without rucaparib) 99.4% | viability ([19]; at 0.0195 µM, OCI-P5x cells, without rucaparib) 95.6% | viability ([19]; at 0.0781 µM, OCI-C5x cells, without rucaparib) 98.5% | viability ([19]; at 0.0781 µM, OCI-P5x cells, without rucaparib) 95.5% | viability ([19]; at 1.25 µM, OCI-P5x cells, without rucaparib) 94.9% | viability ([19]; at 5 µM, OCI-P5x cells, with rucaparib 20 µM, 100% = cells with rucaparib alone) 95.2% | viability ([19]; at 5 µM, OCI-P5x cells, without rucaparib) 99.5%
-0.4%: nuclear beta-catenin stimulation ([2]; stimulation, at 2 µM)
inactive: parasite load remaining [1] 24.4% | nuclear beta-catenin stimulation ([2]; at 10 µM) -2.6% | insulin secretion stimulation [3] 9.3% | GLP1 secretion stimulation [6] -2.6% | inhibition of viability [7] 36% | viability decrease (inhibition) [9] 35.7% | outcome [11] | outcome [12] | outcome [14] | outcome [15] | fold change [16, 20] 0.99 and 0.927 | z-score [17, 24] -0.464 and -0.665 and -0.288 | viability ([19]; at 0.000305 µM, OCI-C5x cells, with rucaparib 10 µM, 100% = cells with rucaparib alone) 121% | viability ([19]; at 0.00122 µM, OCI-C5x cells, with rucaparib 10 µM, 100% = cells with rucaparib alone) 125% | viability ([19]; at 0.00122 µM, OCI-P5x cells, with rucaparib 20 µM, 100% = cells with rucaparib alone) 102% | viability ([19]; at 0.00488 µM, OCI-C5x cells, with rucaparib 10 µM, 100% = cells with rucaparib alone) 117% | viability ([19]; at 0.00488 µM, OCI-P5x cells, without rucaparib) 100% | viability ([19]; at 0.0195 µM, OCI-C5x cells, with rucaparib 10 µM, 100% = cells with rucaparib alone) 121% | viability ([19]; at 0.0195 µM, OCI-P5x cells, with rucaparib 20 µM, 100% = cells with rucaparib alone) 102% | viability ([19]; at 0.0781 µM, OCI-C5x cells, with rucaparib 10 µM, 100% = cells with rucaparib alone) 114% | viability ([19]; at 0.0781 µM, OCI-P5x cells, with rucaparib 20 µM, 100% = cells with rucaparib alone) 101% | viability ([19]; at 0.313 µM, OCI-C5x cells, with rucaparib 10 µM, 100% = cells with rucaparib alone) 125% | viability ([19]; at 0.313 µM, OCI-C5x cells, without rucaparib) 110% | viability ([19]; at 0.313 µM, OCI-P5x cells, with rucaparib 20 µM, 100% = cells with rucaparib alone) 100% | viability ([19]; at 0.313 µM, OCI-P5x cells, without rucaparib) 105% | viability ([19]; at 1.25 µM, OCI-C5x cells, with rucaparib 10 µM, 100% = cells with rucaparib alone) 129% | viability ([19]; at 1.25 µM, OCI-C5x cells, without rucaparib) 115% | viability ([19]; at 1.25 µM, OCI-P5x cells, with rucaparib 20 µM, 100% = cells with rucaparib alone) 105% | viability ([19]; at 5 µM, OCI-C5x cells, with rucaparib 10 µM, 100% = cells with rucaparib alone) 128% | viability ([19]; at 5 µM, OCI-C5x cells, without rucaparib) 142% | z-score [18] 1.34
4800 and 8110: cell count [16, 22]
